Laboratory results published in the supplement of paper PMC10849652.
Targets with a hit are over-represented here; the source holds about 8,800 in all. About 0.5% of all pairs of compound and target were hits.

Columns and labels:
Test in all cases: log2 fold change, soluble protein after heating vs DMSO (PISA); higher = thermal stabilisation; K562 lysate, 10 uM; active = over 0.2 and 3.5 SD of the protein, either way, in both replicates (recomputed)
nilotinib = compound: Cc1cn(-c2cc(NC(=O)c3ccc(C)c(Nc4nccc(-c5cccnc5)n4)c3)cc(C(F)(F)F)c2)cn1 [nilotinib]
Procedure, shortened: (§1)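 Pellets of K562 cells were dounce-homogenised in PBS pH 7.4 with 1 mM MgCl2, and the crude extract was held at 1 mg/mL protein for a 30 min treatment with 10 μM compound. Aliquots were heated for 3 min over 48°C-58°C and pooled before NP-40 was added to 0.5% at 4°C. The supernatant from 21,000xg for 90 min was quantified by TMTpro 16plex LC-MS/MS with channel sums equalised. Values are reported from duplicates as log-two fold change in thermal stability relative to solvent controls.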

[1] = compound: Cc1nc(Nc2n[nH]c3c2CN(C(=O)N[C@H](CN(C)C)c2ccccc2)C3(C)C)c2sccc2n1
Procedure, shortened: as §1

dasatinib = compound: Cc1nc(Nc2ncc(C(=O)Nc3c(C)cccc3Cl)s2)cc(N2CCN(CCO)CC2)n1 [dasatinib]
Procedure, shortened: as §1

[2] = compound: Cc1ncc(-c2ccnc(Nc3ccc(S(C)(=O)=O)cc3)n2)n1C(C)C
Procedure, shortened: as §1

[3] = compound: Cn1cc(-c2ccc3c(c2)CCN3C(=O)Cc2cccc(C(F)(F)F)c2)c2c(N)ncnc21
Procedure, shortened: as §1

quisinostat = compound: Cn1cc(CNCC2CCN(c3ncc(C(=O)NO)cn3)CC2)c2ccccc21 [quisinostat]
Procedure, shortened: as §1

tipifarnib = compound: Cn1cncc1[C@@](N)(c1ccc(Cl)cc1)c1ccc2c(c1)c(-c1cccc(Cl)c1)cc(=O)n2C [tipifarnib]
Procedure, shortened: as §1

[4] = compound: NC(=O)Nc1cc(-c2cccc(F)c2)sc1C(=O)N[C@H]1CCCNC1
Procedure, shortened: as §1

[5] = compound: NC(=O)c1cnc(N[C@@H]2CCCC[C@@H]2N)nc1Nc1cccc(-n2nccn2)c1
Procedure, shortened: as §1

[6] = compound: NC1(c2ccc(-c3nc4ccn5c(=O)[nH]nc5c4cc3-c3ccccc3)cc2)CCC1
Procedure, shortened: as §1

[7] = compound: NCC(=O)Nc1ccc(-n2nc(C(F)(F)F)cc2-c2ccc3c(ccc4ccccc43)c2)cc1
Procedure, shortened: as §1

vorinostat = compound: O=C(CCCCCCC(=O)Nc1ccccc1)NO [vorinostat]
Procedure, shortened: as §1

silmitasertib = compound: O=C(O)c1ccc2c(c1)nc(Nc1cccc(Cl)c1)c1ccncc12 [silmitasertib]
Procedure, shortened: as §1

[8] = compound: O=C1NC(=O)C(c2cnc3ccccn23)=C1c1cn2c3c(cc(F)cc13)CN(C(=O)N1CCCCC1)CC2
Procedure, shortened: as §1

entospletinib = compound: c1cn2cc(-c3ccc4cn[nH]c4c3)nc(Nc3ccc(N4CCOCC4)cc3)c2n1 [entospletinib]
Procedure, shortened: as §1

Measured: log2 fold change

TMEM199 (UniProt Q8N511)
inactive: nilotinib 0.005 | [1] 0.005 | dasatinib -0.011 | [2] 0.001 | [3] 0.046 | quisinostat 0.031 | tipifarnib 0.026 | [4] 0 | [5] 0.005 | [6] 0.068 | [7] 0.021 | vorinostat 0.13 | silmitasertib -0.017 | [8] -0.005 | entospletinib 0.008

TBC1D8B (UniProt Q0IIM8)
inactive: nilotinib 0.021 | [1] -0.035 | dasatinib 0.01 | [2] 0.015 | [3] -0.042 | quisinostat -0.061 | tipifarnib 0.036 | [4] 0.034 | [5] -0.042 | [6] -0.034 | [7] 0.036 | vorinostat 0.147 | silmitasertib -0.037 | [8] 0.011 | entospletinib 0.131

TRAPPC10 (UniProt P48553)
Sequence of UniProt P48553 (P48553 whole entry, looked up): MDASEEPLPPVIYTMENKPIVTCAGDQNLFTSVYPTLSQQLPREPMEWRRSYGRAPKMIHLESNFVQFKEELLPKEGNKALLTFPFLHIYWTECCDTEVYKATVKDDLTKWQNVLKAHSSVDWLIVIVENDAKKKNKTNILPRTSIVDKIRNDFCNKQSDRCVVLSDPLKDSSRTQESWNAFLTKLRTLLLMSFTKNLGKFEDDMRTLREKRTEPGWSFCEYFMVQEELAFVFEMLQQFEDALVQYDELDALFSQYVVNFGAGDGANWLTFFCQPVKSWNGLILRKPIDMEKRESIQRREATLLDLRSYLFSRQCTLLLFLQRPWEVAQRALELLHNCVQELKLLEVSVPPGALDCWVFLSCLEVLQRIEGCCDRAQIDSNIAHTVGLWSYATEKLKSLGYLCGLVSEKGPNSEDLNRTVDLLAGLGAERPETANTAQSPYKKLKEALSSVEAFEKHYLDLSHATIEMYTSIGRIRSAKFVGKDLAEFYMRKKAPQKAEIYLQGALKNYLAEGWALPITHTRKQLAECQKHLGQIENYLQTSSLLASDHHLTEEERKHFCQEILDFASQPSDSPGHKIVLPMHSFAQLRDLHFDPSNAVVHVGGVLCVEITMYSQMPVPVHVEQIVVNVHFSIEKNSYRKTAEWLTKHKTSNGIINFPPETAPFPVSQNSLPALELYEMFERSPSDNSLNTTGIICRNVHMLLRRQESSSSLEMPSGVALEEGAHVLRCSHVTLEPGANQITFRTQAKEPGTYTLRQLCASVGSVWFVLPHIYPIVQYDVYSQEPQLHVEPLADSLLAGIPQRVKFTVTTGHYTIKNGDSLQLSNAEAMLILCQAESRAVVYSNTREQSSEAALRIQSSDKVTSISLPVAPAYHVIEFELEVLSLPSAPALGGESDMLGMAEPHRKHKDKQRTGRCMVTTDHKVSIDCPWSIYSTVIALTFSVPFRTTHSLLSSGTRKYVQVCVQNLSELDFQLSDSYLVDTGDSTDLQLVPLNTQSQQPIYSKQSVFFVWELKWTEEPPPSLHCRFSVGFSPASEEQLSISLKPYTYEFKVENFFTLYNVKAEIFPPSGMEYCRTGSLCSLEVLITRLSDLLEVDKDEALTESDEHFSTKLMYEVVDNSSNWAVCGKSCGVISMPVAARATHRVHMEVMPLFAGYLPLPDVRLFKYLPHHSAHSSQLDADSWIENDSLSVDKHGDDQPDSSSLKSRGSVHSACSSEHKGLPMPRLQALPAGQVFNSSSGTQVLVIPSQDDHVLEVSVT
active: vorinostat -0.248
inactive: nilotinib 0.008 | [1] 0 | dasatinib 0.011 | [2] -0.003 | [3] 0.02 | quisinostat -0.006 | tipifarnib 0.011 | [4] 0.035 | [5] 0.026 | [6] -0.05 | [7] 0.015 | silmitasertib 0.005 | [8] 0.049 | entospletinib 0

TRIM56 (UniProt Q9BRZ2)
Sequence of UniProt Q9BRZ2 (Q9BRZ2 whole entry, looked up): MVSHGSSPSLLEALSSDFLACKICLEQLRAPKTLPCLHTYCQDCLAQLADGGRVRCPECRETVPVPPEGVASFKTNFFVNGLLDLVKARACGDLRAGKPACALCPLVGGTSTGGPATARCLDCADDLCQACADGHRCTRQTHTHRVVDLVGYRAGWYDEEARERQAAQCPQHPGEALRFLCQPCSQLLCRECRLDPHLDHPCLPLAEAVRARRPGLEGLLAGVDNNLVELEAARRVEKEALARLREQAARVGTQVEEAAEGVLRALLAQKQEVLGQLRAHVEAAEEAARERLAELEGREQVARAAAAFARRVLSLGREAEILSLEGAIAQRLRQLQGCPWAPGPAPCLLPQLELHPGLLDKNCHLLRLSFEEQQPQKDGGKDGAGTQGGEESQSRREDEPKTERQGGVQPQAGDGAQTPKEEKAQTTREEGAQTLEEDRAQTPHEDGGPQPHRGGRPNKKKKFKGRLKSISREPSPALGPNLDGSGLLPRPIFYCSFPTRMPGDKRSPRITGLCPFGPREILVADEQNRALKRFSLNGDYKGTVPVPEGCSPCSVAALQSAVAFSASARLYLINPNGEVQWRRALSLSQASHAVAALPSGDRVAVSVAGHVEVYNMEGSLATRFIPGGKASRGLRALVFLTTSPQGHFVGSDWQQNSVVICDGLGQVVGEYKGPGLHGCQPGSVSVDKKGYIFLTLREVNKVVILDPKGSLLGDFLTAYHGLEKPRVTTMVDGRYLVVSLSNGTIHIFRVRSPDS
inactive: nilotinib 0.033 | [1] 0.031 | dasatinib -0.073 | [2] -0.006 | [3] 0.017 | quisinostat -0.043 | tipifarnib -0.048 | [4] 0.005 | [5] -0.01 | [6] 0.007 | [7] -0.022 | silmitasertib -0.043 | [8] -0.016 | entospletinib -0.004
active: vorinostat -0.428

TBL3 (UniProt Q12788)
Sequence of UniProt Q12788 (Q12788 whole entry, looked up): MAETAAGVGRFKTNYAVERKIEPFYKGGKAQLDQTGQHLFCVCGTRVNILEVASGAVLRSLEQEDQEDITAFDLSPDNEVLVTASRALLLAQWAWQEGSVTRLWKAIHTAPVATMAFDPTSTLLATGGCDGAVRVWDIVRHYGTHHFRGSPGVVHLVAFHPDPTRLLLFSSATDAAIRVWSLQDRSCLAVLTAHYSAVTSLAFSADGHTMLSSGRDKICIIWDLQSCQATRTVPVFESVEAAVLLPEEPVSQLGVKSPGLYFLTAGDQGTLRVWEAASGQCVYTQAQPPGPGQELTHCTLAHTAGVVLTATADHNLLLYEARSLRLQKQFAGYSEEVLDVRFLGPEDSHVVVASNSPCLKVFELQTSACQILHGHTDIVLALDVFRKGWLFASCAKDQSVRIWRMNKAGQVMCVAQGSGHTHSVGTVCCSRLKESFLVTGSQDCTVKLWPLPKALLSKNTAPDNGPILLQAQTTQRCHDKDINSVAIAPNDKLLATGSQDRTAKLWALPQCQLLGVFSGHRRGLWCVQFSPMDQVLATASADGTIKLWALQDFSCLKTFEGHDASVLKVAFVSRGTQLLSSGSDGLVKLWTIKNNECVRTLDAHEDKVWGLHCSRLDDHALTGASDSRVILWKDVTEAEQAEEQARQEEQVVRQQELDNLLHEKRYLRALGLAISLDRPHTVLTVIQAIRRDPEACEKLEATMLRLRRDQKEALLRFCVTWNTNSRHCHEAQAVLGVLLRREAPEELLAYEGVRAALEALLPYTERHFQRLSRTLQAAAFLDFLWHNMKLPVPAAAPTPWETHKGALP
inactive: nilotinib -0.009 | [1] 0.025 | dasatinib -0.013 | [2] 0.016 | [3] 0.011 | quisinostat -0.046 | tipifarnib 0.008 | [4] 0.056 | [5] -0.032 | [6] -0.052 | [7] 0.015 | silmitasertib -0.011 | [8] -0.001 | entospletinib -0.023
active: vorinostat -0.263

TOR3A (UniProt Q9H497)
inactive: nilotinib 0.042 | [1] -0.037 | dasatinib 0.022 | [2] -0.043 | [3] 0.012 | quisinostat 0.019 | tipifarnib -0.061 | [4] 0.054 | [5] 0.041 | [6] -0.064 | [7] 0.011 | vorinostat 0.048 | silmitasertib -0.002 | [8] -0.016 | entospletinib 0.02

TBL2 (UniProt Q9Y4P3)
inactive: nilotinib -0.025 | [1] -0.043 | dasatinib -0.008 | [2] -0.004 | [3] 0.014 | quisinostat -0.031 | tipifarnib -0.06 | [4] -0.007 | [5] 0.003 | [6] -0.037 | [7] -0.035 | silmitasertib -0.007 | [8] -0.035 | entospletinib 0.02
active: vorinostat -0.292

TTC37 (UniProt Q6PGP7)
active: quisinostat -0.408
inactive: nilotinib 0.03 | [1] -0.001 | dasatinib -0.163 | [2] 0.013 | [3] -0.085 | tipifarnib -0.012 | [4] 0.065 | [5] 0.005 | [6] -0.087 | [7] 0.136 | vorinostat 0.153 | silmitasertib 0.03 | [8] 0.046

TNIK isoform 4 (UniProt Q9UKE5)
inactive: nilotinib -0.019 | [1] 0.087 | dasatinib 0.203 | [2] 0.11 | [3] -0.011 | quisinostat -0.198 | tipifarnib -0.022 | [5] 0.08 | [6] -0.021 | [7] -0.019 | vorinostat -0.135 | silmitasertib 0.004 | [8] -0.114 | entospletinib 0.208
active: [4] 0.483

TIAL1 isoform 2 (UniProt Q01085)
inactive: [1] -0.013 | dasatinib 0.025 | [2] -0.015 | [3] 0.028 | quisinostat 0.039 | tipifarnib -0.037 | [4] -0.016 | [5] 0.004 | [6] 0.033 | [7] -0.001 | vorinostat 0.041 | silmitasertib 0.023 | [8] -0.049 | entospletinib 0.028
active: nilotinib -0.603

TTC27 (UniProt Q6P3X3)
active: vorinostat -0.403
inactive: nilotinib -0.018 | [1] 0.027 | dasatinib -0.009 | [2] -0.031 | [3] 0.01 | quisinostat -0.047 | tipifarnib -0.03 | [4] 0.057 | [5] -0.028 | [6] -0.023 | [7] -0.027 | silmitasertib 0.053 | [8] -0.06 | entospletinib -0.002

TPM3 isoform 2 (UniProt P06753)
inactive: nilotinib -0.048 | [1] 0.019 | dasatinib 0.012 | [2] -0.005 | [3] 0.014 | quisinostat 0.14 | tipifarnib 0.06 | [4] -0.024 | [5] -0.003 | [6] 0.047 | [7] -0.032 | vorinostat 0.048 | silmitasertib 0.011 | [8] -0.047 | entospletinib -0.029

TPD52L2 isoform 7 (UniProt O43399)
Sequence of UniProt O43399 (O43399 whole entry, looked up): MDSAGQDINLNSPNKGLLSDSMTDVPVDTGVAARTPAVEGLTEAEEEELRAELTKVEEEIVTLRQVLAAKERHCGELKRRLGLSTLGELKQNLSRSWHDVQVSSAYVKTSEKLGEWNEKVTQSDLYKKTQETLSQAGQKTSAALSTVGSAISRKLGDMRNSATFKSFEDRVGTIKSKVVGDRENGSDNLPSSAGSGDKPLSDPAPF
inactive: nilotinib 0.022 | [1] 0.019 | dasatinib 0.056 | [2] 0.042 | [3] -0.009 | quisinostat 0.038 | tipifarnib -0.012 | [4] -0.022 | [5] -0.039 | [6] 0.049 | [7] -0.043 | vorinostat 0.148 | silmitasertib -0.044 | [8] -0.027 | entospletinib -0.016

TRIM25 (UniProt Q14258)
inactive: nilotinib 0.014 | [1] 0.027 | dasatinib -0.003 | [2] -0.001 | [3] -0.002 | quisinostat 0.002 | tipifarnib -0.001 | [4] -0.001 | [5] -0.019 | [6] 0.023 | [7] 0.013 | silmitasertib -0.046 | [8] -0.018 | entospletinib 0.011
active: vorinostat -0.59

TNKS (UniProt O95271)
inactive: nilotinib -0.053 | [1] -0.016 | dasatinib 0.081 | [2] 0.04 | [3] -0.051 | quisinostat -0.021 | tipifarnib 0.103 | [4] 0.032 | [5] 0.088 | [6] 0.028 | [7] -0.009 | vorinostat -0.1 | silmitasertib 0.06 | [8] -0.001 | entospletinib -0.085

TECR (UniProt Q9NZ01)
Sequence of UniProt Q9NZ01 (Q9NZ01 whole entry, looked up): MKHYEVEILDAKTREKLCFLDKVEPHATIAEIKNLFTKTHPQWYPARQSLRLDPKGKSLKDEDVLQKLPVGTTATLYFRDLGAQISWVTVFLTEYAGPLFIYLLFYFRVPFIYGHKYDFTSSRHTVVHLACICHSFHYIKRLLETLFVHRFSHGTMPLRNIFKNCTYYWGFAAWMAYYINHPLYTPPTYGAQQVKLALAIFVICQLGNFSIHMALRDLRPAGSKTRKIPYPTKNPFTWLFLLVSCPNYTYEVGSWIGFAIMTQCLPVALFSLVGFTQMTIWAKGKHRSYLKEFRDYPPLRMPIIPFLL
inactive: nilotinib -0.06 | [1] 0.018 | dasatinib -0.062 | [2] -0.011 | [3] -0.043 | quisinostat -0.024 | tipifarnib -0.09 | [4] 0.041 | [5] -0.009 | [6] -0.047 | [7] -0.031 | vorinostat 0.024 | silmitasertib 0.076 | [8] 0.032 | entospletinib 0.033

TTF2 (UniProt Q9UNY4)
active: vorinostat -0.317
inactive: nilotinib -0.008 | [1] -0.062 | dasatinib -0.012 | [2] -0.023 | [3] 0.018 | quisinostat -0.042 | tipifarnib 0.004 | [4] 0.02 | [5] 0.019 | [6] -0.067 | [7] 0.02 | silmitasertib 0.008 | [8] -0.032 | entospletinib -0.074

TPM4 (UniProt P67936)
inactive: nilotinib 0.028 | [1] -0.068 | dasatinib 0.058 | [2] -0.028 | [3] -0.01 | quisinostat 0 | tipifarnib -0.004 | [4] -0.054 | [5] 0.007 | [6] -0.029 | [7] -0.001 | vorinostat 0.166 | silmitasertib -0.018 | [8] -0.023 | entospletinib 0.048

UBR1 (UniProt Q8IWV7)
inactive: nilotinib -0.022 | [1] 0.01 | dasatinib -0.012 | [2] 0.013 | [3] 0.046 | quisinostat -0.093 | tipifarnib 0.007 | [4] 0.021 | [5] -0.006 | [6] -0.021 | [7] -0.04 | silmitasertib 0.025 | [8] 0.008 | entospletinib -0.024
active: vorinostat -0.239

UBE3B (UniProt Q7Z3V4)
Sequence of UniProt Q7Z3V4 (Q7Z3V4 whole entry, looked up): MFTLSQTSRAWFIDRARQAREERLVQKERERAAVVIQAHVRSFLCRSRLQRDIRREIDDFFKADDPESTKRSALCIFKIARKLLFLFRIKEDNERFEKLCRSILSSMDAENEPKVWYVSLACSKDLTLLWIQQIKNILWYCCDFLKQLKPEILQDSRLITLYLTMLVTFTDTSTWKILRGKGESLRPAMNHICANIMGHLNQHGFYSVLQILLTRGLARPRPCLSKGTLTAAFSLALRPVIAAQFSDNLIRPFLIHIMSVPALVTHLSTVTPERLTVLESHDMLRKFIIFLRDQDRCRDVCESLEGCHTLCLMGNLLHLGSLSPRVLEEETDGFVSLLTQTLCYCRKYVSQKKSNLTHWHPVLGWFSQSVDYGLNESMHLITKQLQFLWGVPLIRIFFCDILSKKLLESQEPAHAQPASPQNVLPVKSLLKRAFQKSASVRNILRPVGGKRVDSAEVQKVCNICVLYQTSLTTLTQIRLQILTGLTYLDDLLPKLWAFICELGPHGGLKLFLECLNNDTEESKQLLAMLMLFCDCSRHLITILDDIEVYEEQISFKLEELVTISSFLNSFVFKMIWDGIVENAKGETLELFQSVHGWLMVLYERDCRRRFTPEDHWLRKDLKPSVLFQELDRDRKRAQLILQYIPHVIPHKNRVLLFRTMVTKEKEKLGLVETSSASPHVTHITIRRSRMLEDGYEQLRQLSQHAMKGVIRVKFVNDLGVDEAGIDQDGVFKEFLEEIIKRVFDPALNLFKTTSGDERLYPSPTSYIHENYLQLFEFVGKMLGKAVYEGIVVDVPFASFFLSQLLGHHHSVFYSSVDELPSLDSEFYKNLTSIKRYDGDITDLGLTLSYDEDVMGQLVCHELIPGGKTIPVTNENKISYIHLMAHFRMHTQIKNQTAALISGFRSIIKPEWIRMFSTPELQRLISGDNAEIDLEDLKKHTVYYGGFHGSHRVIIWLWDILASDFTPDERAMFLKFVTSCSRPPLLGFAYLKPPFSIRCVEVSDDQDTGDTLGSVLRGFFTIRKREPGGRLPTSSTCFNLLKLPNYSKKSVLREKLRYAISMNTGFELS
active: vorinostat -0.838
inactive: nilotinib 0.041 | [1] -0.006 | dasatinib 0.055 | [2] -0.011 | [3] 0.053 | quisinostat -0.077 | tipifarnib -0.102 | [4] 0.041 | [5] 0.14 | [6] -0.026 | [7] 0.117 | silmitasertib 0.061 | [8] 0.007 | entospletinib 0.115

TIMM44 (UniProt O43615)
Sequence of UniProt O43615 (O43615 whole entry, looked up): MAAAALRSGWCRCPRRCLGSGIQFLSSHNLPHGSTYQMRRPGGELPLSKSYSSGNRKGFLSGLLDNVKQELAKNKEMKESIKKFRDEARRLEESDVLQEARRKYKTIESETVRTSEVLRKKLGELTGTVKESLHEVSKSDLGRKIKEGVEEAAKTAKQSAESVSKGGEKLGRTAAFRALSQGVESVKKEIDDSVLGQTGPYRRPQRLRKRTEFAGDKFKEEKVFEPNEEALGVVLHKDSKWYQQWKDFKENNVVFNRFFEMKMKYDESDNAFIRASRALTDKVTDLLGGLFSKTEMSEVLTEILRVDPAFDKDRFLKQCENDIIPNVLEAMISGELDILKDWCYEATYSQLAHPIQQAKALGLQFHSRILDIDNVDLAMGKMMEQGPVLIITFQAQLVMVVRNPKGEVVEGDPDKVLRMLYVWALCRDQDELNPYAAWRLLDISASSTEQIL
inactive: nilotinib 0.082 | [1] -0.011 | dasatinib -0.087 | [2] 0.023 | [3] -0.028 | quisinostat 0.003 | tipifarnib -0.108 | [4] -0.058 | [5] 0 | [6] -0.031 | [7] 0.045 | silmitasertib 0.015 | [8] 0.029 | entospletinib -0.026
active: vorinostat 0.245
